Measured values as given in PubChem BioAssay (NCATS).
Records with an inconclusive call do not appear. Active and inactive are the calls of the source. Calls follow the shape of the dose curve; as a rule, active = well fitted curve in either direction with a large enough effect (not every such curve was filed as active); inconclusive = small, poorly fitted or top-dose-only effect, or another doubt; inactive = flat fitted curve, though single readings scatter.

experiment: NFAT Signaling Pathway (AID 444); details: Jurkat NFAT-bla M1, carbachol, beta-lactamase ratio, 5 h; at 17.2 µM (top of the series) unless noted;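 also: carbachol stimulus at about its EC50 of 1 µM final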
Outline: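 Read-out: CCF4 FRET ratio (460 nm/530 nm) after 1 h RT dye loading, used for %activity and AC50 from titration series. Cells: Jurkat NFAT-β-lactamase/M1 line, treated with compound plus 1 uM carbachol for 5 h, 37 °C.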
% is scaled to controls: 0 for no effect and ±100 for the full control effect.

Activity change, negative = inhibition, inactive:
Clc1nc(-c2n[nH]nc2Cl)n[nH]1 -2.11%
COc1ccc(C(O)C(CN2CCOCC2)c2ccccc2)cc1 (stereo not drawn) 7.08%
CN(C)/C=C1\N=C(c2ccc(Cl)cc2Cl)OC1=O -5.67%
N#Cc1nc(COc2ccc(Br)cc2)oc1NCCN1CCOCC1 10.5%
CCOC(=O)C(C)Oc1nc(Oc2ccccc2)nc(N(C)C)n1 (stereo not drawn) 11%
CC(C)(C)C1=Nn2c(nnc2C2CCCCC2)SC1 -6.37%
COc1ccc(/C(O)=C2/C(=O)C(=O)N(CCN3CCOCC3)C2c2cccnc2)cc1OC (stereo not drawn) 7.11%
CCOC(=O)C1=C(C)NC(=O)NC1c1ccc2c(c1)OCO2 (stereo not drawn) -26.9%
COC(=O)CC(=O)Cc1nc(N)nc(Nc2ccc(C)c(C)c2)n1 -5.97%
Cc1ccc(CC2CC(=O)N(c3ccc4c(c3)OCCO4)C2=O)cc1 (stereo not drawn) 4.5%
CN/C(=C/[N+](=O)[O-])NCCSCc1ccc(CN(C)C)o1 -27.6%
CCNc1nc(NC(C)C)nc(N(C#N)C(C)C(=O)N(C)C)n1 (stereo not drawn) 0.731%
S=c1[nH]nc(-c2ccccc2)n1Cc1ccccc1 -11.2%
CCOC(=O)c1c(C)n(C)c2ccc(OC)c(NC(=O)CN3CCCCC3)c12 -1.27%
COc1ccc(CCNC(=O)c2ccc(=O)[nH]n2)cc1OC -8.89%
COc1ccc(OC)c(C2/C(=C(\O)c3ccc(OC)c(Cl)c3)C(=O)C(=O)N2CCN(C)C)c1 (stereo not drawn) 2.23%
CC(C)OC(=O)[C@H]1[C@H](c2ccc(Cl)cc2)[C@@](C#N)(C(N)=O)[C@@H]2C=CC(C(N)=O)=CN21 -5.51%
Cc1ccc(-c2nn(CCC(=O)NCC3CCCO3)c(=O)c3ccccc23)cc1 (stereo not drawn) -7.06%
C=CCOc1nc2c(c(=O)n(Cc3ccc(Cl)cc3)c(=O)n2C)n1C 4.79%
COc1cc(C(=O)NCC(=O)n2nc(C)cc2C)cc(OC)c1OC -4.87%
CCC1(C)Cc2c(sc3nc4n(c(=O)c23)CCS4)CO1 (stereo not drawn) -16.6%
CCOc1ccc(-n2c(SCc3ccc(C#N)cc3)nnc2-c2cccnc2)cc1 6.12%
COc1ccc(OC)c(C2NC(=O)c3sc(=S)n(-c4ccccc4)c3N2)c1 (stereo not drawn) -12.2%
CC1CCc2cc(F)cc3c(O)c(C(=O)NCC4CCCO4)c(=O)n1c23 (stereo not drawn) -19.9%
COC(=O)c1nn2c(C(F)(F)F)cc(-c3ccc(Br)o3)nc2c1Br -16.6%
CCOc1ccc(N=C2C(=O)N(CN3CCOCC3)c3ccccc32)cc1 6.57%
O=C(Nc1nc(=O)c2ccccc2s1)c1ccccc1 -15.9%
Cc1cc(N2CCN(C3CCCC3)CC2)n2c(nc3ccccc32)c1C#N 19.5%
COc1ccc(C2/C(=C(/O)c3cnn(-c4ccccc4)c3C)C(=O)C(=O)N2CCN(C)C)cc1OC (stereo not drawn) 18.7%
CC(C)C1C(C#N)=C(N)Oc2n[nH]c(C(C)(C)C)c21 (stereo not drawn) -6.87%
COc1ccccc1NC(=O)c1c(C)cc(=O)oc1C 12.5%
CCC(=O)OC1=C2C(=Nc3c(c(=O)n(C)c(=O)n3C)C2c2ccccc2)c2ccccc21 (stereo not drawn) -4%
CSc1nnc(N(CCC#N)CCC#N)s1 21.3%
CCOC(=O)C1CSc2[nH]c(=O)sc2C1c1ccccc1 (stereo not drawn) -1.24%
CNS(=O)(=O)c1cccc2nsnc12 4%
C1CNCCNCCNCCN1 6.5%
Cn1c(=O)c2c(nc(N3CCC(C(N)=O)CC3)n2CCSc2nc3ccccc3s2)n(C)c1=O -5.54%
Cn1c(OCc2cccnc2)nc2c1c(=O)n(Cc1ccc(Cl)cc1)c(=O)n2C 22%
Cc1nc2ccccc2cc1O 7.71%

experiment: Stat Signaling Pathway (AID 446); details: ME-180 (cervical carcinoma) SIE beta-lactamase reporter, IL-6 stimulated, 5 h; at 17.2 µM (top of the series) unless noted;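 also: ME-180 cervical cancer cells given 40 pM IL-6 alongside compound; SIE-controlled beta-lactamase reporter measured as 460/530 nm FRET emission ratio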
Outline: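 IL-6/STAT signaling read in ME-180 cells via an SIE beta-lactamase reporter. Stimulus was 40 pM IL-6 (its AC50) for 5 hrs, so both activation and inhibition register.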

activity, negative = inhibition, inactive:
Clc1nc(-c2n[nH]nc2Cl)n[nH]1 5.38%
COc1ccc(C(O)C(CN2CCOCC2)c2ccccc2)cc1 (stereo not drawn) 8.61%
CN(C)/C=C1\N=C(c2ccc(Cl)cc2Cl)OC1=O 3.89%
N#Cc1nc(COc2ccc(Br)cc2)oc1NCCN1CCOCC1 1.36%
CCOC(=O)C(C)Oc1nc(Oc2ccccc2)nc(N(C)C)n1 (stereo not drawn) 2.57%
CC(C)(C)C1=Nn2c(nnc2C2CCCCC2)SC1 22.7%
COc1ccc(/C(O)=C2/C(=O)C(=O)N(CCN3CCOCC3)C2c2cccnc2)cc1OC (stereo not drawn) 6.33%
CCOC(=O)C1=C(C)NC(=O)NC1c1ccc2c(c1)OCO2 (stereo not drawn) -3.46%
COC(=O)CC(=O)Cc1nc(N)nc(Nc2ccc(C)c(C)c2)n1 1.4%
Cc1ccc(CC2CC(=O)N(c3ccc4c(c3)OCCO4)C2=O)cc1 (stereo not drawn) 0.576%
CN/C(=C/[N+](=O)[O-])NCCSCc1ccc(CN(C)C)o1 -3.38%
CCNc1nc(NC(C)C)nc(N(C#N)C(C)C(=O)N(C)C)n1 (stereo not drawn) 0.0609%
S=c1[nH]nc(-c2ccccc2)n1Cc1ccccc1 6.25%
CCOC(=O)c1c(C)n(C)c2ccc(OC)c(NC(=O)CN3CCCCC3)c12 -0.178%
COc1ccc(CCNC(=O)c2ccc(=O)[nH]n2)cc1OC 3.06%
COc1ccc(OC)c(C2/C(=C(\O)c3ccc(OC)c(Cl)c3)C(=O)C(=O)N2CCN(C)C)c1 (stereo not drawn) -6.77%
CC(C)OC(=O)[C@H]1[C@H](c2ccc(Cl)cc2)[C@@](C#N)(C(N)=O)[C@@H]2C=CC(C(N)=O)=CN21 -11.5%
Cc1ccc(-c2nn(CCC(=O)NCC3CCCO3)c(=O)c3ccccc23)cc1 (stereo not drawn) 4.3%
C=CCOc1nc2c(c(=O)n(Cc3ccc(Cl)cc3)c(=O)n2C)n1C 9.68%
COc1cc(C(=O)NCC(=O)n2nc(C)cc2C)cc(OC)c1OC 0.715%
CCC1(C)Cc2c(sc3nc4n(c(=O)c23)CCS4)CO1 (stereo not drawn) -2.05%
CCOc1ccc(-n2c(SCc3ccc(C#N)cc3)nnc2-c2cccnc2)cc1 -13.6%
COc1ccc(OC)c(C2NC(=O)c3sc(=S)n(-c4ccccc4)c3N2)c1 (stereo not drawn) -13.8%
CC1CCc2cc(F)cc3c(O)c(C(=O)NCC4CCCO4)c(=O)n1c23 (stereo not drawn) 1.8%
COC(=O)c1nn2c(C(F)(F)F)cc(-c3ccc(Br)o3)nc2c1Br 0.255%
CCOc1ccc(N=C2C(=O)N(CN3CCOCC3)c3ccccc32)cc1 -3%
O=C(Nc1nc(=O)c2ccccc2s1)c1ccccc1 -3.03%
Cc1cc(N2CCN(C3CCCC3)CC2)n2c(nc3ccccc32)c1C#N 28.2%
COc1ccc(C2/C(=C(/O)c3cnn(-c4ccccc4)c3C)C(=O)C(=O)N2CCN(C)C)cc1OC (stereo not drawn) -4.43%
CC(C)C1C(C#N)=C(N)Oc2n[nH]c(C(C)(C)C)c21 (stereo not drawn) -18.4%
COc1ccccc1NC(=O)c1c(C)cc(=O)oc1C 0.453%
CCC(=O)OC1=C2C(=Nc3c(c(=O)n(C)c(=O)n3C)C2c2ccccc2)c2ccccc21 (stereo not drawn) 14.9%
CSc1nnc(N(CCC#N)CCC#N)s1 2.15%
CCOC(=O)C1CSc2[nH]c(=O)sc2C1c1ccccc1 (stereo not drawn) -1.01%
CNS(=O)(=O)c1cccc2nsnc12 14.7%
C1CNCCNCCNCCN1 -0.788%
Cn1c(=O)c2c(nc(N3CCC(C(N)=O)CC3)n2CCSc2nc3ccccc3s2)n(C)c1=O 1.48%
Cn1c(OCc2cccnc2)nc2c1c(=O)n(Cc1ccc(Cl)cc1)c(=O)n2C -15.9%
Cc1nc2ccccc2cc1O 5.42%
